Screens (PubChem BioAssay)
HIV RNase H inh – blocks HIV-1 RNase H cleavage of RNA/DNA duplex; P04585; RT-RNase H RNA/DNA duplex cleavage, fluorescence; inhibition, % at 10 µM; 1.9% of 65,000 active; in the data active means inhibition above about 50%
RmlCD inh mix – inhibitors of RmlC and RmlD coupled enzymes; 0.39% of 110,000 active; RmlC/RmlD coupled enzyme inhibition, 384-well mixture HTS; inhibition, % at 5.5 µM; AID 1532; in the data active means inhibition above about 30%, passing the limit was not always enough
RmlCD fluor art – counter-screen for RmlC/RmlD inhibitors: fluorescence artifact. shares compounds with RmlCD inh mix. RmlC/RmlD assay fluorescence artifact counter-screen. calls only. 96% of 360 active. AID 1696; call rule not given here;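 further: compound alone with no enzyme and no substrates present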
Numbers without * were called inactive; · = no result given; + = active, no number. Many of the other results were omitted from the sample, so hits are more common in it than they were.

SMILES	HIV RNase H inh	RmlCD inh mix	others
CCOC(=O)N1CCN(c2c(F)cc3[nH]c(=S)[nH]c3c2Br)CC1	48	7
COc1cc(-c2nnc3sc(Cc4ccccc4)nn23)cc(OC)c1OC	10	4
Cc1ccc(-c2cn3cccnc3n2)cc1NC(=O)c1ccc(Br)o1	-8	70*	RmlCD fluor art=+
COc1ccc(S(=O)(=O)N(CCCN2CCCC2=O)Cc2cc3cc(C)c(C)cc3[nH]c2=O)cc1	-19	-6
CCCn1c(SCCc2ccccc2)nc2c1c(=O)[nH]c(=O)n2C	7	20
COCCn1c(SCC(=O)N2CCN(c3ccccc3)CC2)nc2c(c1=O)SC(C)C2 (stereo not drawn)	-5	-4
O=c1oc2c(CN3CCOCC3)c(O)ccc2c2c1CCCC2	-14	147*	RmlCD fluor art=+
COc1ccc(Cn2nnnc2C(c2cc3cc(C)ccc3[nH]c2=O)N2CCOCC2)cc1 (stereo not drawn)	-18	6
COc1cc(NS(=O)(=O)c2ccc3c(c2)oc(=O)n3C)cc(OC)c1OC	-7	-8
CC(=O)c1ccc(NC(=O)c2ccc3nc(-c4ccco4)c(-c4ccco4)nc3c2)cc1	·	6
